Most compounds without a hit are left out; they make up all but 1.8% or so of the library.
DENV2 CPE rescue – inhibitors of DENV2 cytopathic effect, primary screen, cell-based, plate reader, single concentration; DENV2-infected cells, cytopathic effect rescue; CPE inhibition, % at 9.99 µM; AID 651640, 2012; 350,000 compounds, 1.7% hits; in the data active = CPE inhibition above about 20%, passing the limit was not always enough; tested in BHK-21 cells;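 note: 0% = median of neutral control wells and 100% = median of positive control wells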
MLL AF4-AF9 inh – inhibitors of AF4 peptide binding to AF9, primary screen, biochemical, AlphaScreen, biotin-AF4 peptide, FLAG-AF9, single point. Protein AF-9 (Homo sapiens), P42568. inhibition, % at 10 µM. 350,000 compounds, 0.47% hits;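 active = every replicate reaching a set inhibition limit, whatever the replicate mean, cut at about 25% in these data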;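 note: 0% = plate neutral control median and 100% = total signal loss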
ERAP1 HTS inh – human ERAP1 aminopeptidase inhibitors, primary screen, biochemical, single point, plate reader | Endoplasmic reticulum aminopeptidase 1 (Homo sapiens), Q9NZ08 | recombinant ERAP1, Leu-AMC fluorescence, 60 min | inhibition, % at 10.7 µM | 340,000 compounds, 0.15% hits | AID 652197, 2013;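 active = mean replicate inhibition of at least 30%, or all replicates individually reaching that 30% level; inactive = mean below 30% and not every replicate reaching it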;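 note: 0% = neutral control wells and 100% = L-leucinethiol positive control wells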
PDI inh – inhibitors of human PDI, primary screen, biochemical, turbidity, single point, plate reader; Protein disulfide-isomerase (Homo sapiens), P07237; PDI insulin aggregation turbidity, A650, 90 min; inhibition, % at 10 µM; 350,000 compounds, 0.052% hits;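 active = mean inhibition across replicates of 30% or more, whatever share of single replicates reach that level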
Target sequence (P07237 whole entry, looked up): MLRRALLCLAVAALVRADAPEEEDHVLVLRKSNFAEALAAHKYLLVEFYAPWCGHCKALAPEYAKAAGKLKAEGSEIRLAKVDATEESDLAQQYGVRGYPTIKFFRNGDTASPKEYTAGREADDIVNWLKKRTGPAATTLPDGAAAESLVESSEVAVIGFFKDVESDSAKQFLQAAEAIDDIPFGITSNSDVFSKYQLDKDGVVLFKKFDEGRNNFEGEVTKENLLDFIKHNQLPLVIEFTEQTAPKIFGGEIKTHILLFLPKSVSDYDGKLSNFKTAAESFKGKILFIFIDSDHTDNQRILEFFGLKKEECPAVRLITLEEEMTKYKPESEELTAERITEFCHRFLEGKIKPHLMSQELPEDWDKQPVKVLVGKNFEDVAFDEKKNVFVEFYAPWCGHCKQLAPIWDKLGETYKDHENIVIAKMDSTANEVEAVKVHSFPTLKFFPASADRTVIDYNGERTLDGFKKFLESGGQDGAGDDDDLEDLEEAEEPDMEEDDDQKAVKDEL
ERp5 inh – inhibitors of ERp5-driven insulin aggregation, primary screen, biochemical, turbidity, absorbance 650 nm, single point; Protein disulfide-isomerase A6 (Homo sapiens), Q15084; 90 min; inhibition, % at 9.99 µM; 350,000 compounds, 0.05% hits;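 active = mean replicate inhibition above about 25%, with every replicate also reaching it, limit read from the data, passing the limit was not always enough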
An asterisk follows results filed as active; ? = inconclusive; . = no result shown.

SMILES | DENV2 CPE rescue | MLL AF4-AF9 inh | ERAP1 HTS inh | PDI inh | ERp5 inh
O=C(C[C@H]1CC[C@@H]2[C@H](COC[C@@H](O)CN2Cc2nccs2)O1)NCc1ccc(-c2ccccc2)cc1 | 33.9* | -1.8 | -0.2 | . | -5.2
COc1ccc2c3c([nH]c2c1)[C@@H](CO)N(Cc1ccccc1)CC31CN(S(=O)(=O)c2ccc(C)cc2)C1 | 20.3* | 0.3 | -3.5 | . | 3.6
C[C@@H]1CN([C@H](C)CO)C(=O)c2cc(NC(=O)Nc3ccc(F)cc3)ccc2O[C@@H](C)CCCCO[C@H]1CN(C)C | 41.8* | -0.9 | -1.8 | . | -2.7
COc1ccccc1C#Cc1ccc2c(c1)[C@@H]1[C@@H](CCN1C(=O)c1ccccc1)[C@@H](CO)N2 | -5.2 | -1.9 | -2.5 | . | 0.3
C[C@@H]1CN([C@H](C)CO)C(=O)c2cccc(NC(=O)Nc3ccc(C(F)(F)F)cc3)c2O[C@@H]1CN(C)C(=O)Nc1ccc2c(c1)OCO2 | 40.9* | . | . | . | .
N#CCc1ccc(NC(=O)c2cc(S(=O)(=O)N3CCOCC3)ccc2Cl)cc1 | 60.1* | -7.6 | -0.4 | 4.2 | 4.1
C[C@@H]1CN([C@H](C)CO)C(=O)c2cc(NS(=O)(=O)c3cn(C)cn3)ccc2O[C@@H](C)CCCCO[C@@H]1CN(C)Cc1ccc(C(=O)O)cc1 | 3.5 | . | . | . | .
O=C(c1cccnc1)N1CC2(C1)[C@@H](c1ccccc1)[C@@H](CO)N2C(=O)CC1CC1 | 30.1* | 2.8 | -0.2 | . | -5.3
Oc1ccccc1N=N/C(=N/Nc1ccccc1O)c1ccccc1 | ? | -3.5 | 0.2 | 3.0 | 1.3
O=C(Cc1ccccn1)NCC[C@H]1CC[C@@H](NC(=O)c2ccccc2F)[C@H](CO)O1 | -6.1 | -2.5 | 8.1 | . | 0.3
COc1ccc(CN(C)C[C@@H]2OCCCC[C@H](C)Oc3ccc(NC(=O)Nc4ccccc4)cc3C(=O)N([C@H](C)CO)C[C@H]2C)cc1 | 38.6* | . | . | . | .
C[C@H](CO)N1C[C@H](C)[C@H](CN(C)S(=O)(=O)c2ccc(F)cc2)Oc2ccc(NC(=O)NC3CCCCC3)cc2CC1=O | -9.5 | 1.6 | -0.1 | . | 3.3
CC1=CC(C)(C)[N+](C)=CN1c1ccccc1 | -9.8 | -3.8 | 51.2* | 0.7 | 7.1
O=C(C[C@@H]1CC[C@@H]2[C@H](COC[C@H](O)CN2Cc2ccc(C(F)(F)F)cc2)O1)N1CCc2ccccc2C1 | 0.1 | 4.3 | -0.1 | . | -2.6
C[C@@H]1CN([C@H](C)CO)C(=O)c2cc(NC(=O)Nc3ccccc3)ccc2O[C@H]1CN(C)C(=O)Nc1cccc2ccccc12 | 18.6 | -0.3 | -3.2 | . | -3.5
CCCC#Cc1ccc2c(c1)O[C@H](CN(C)C(=O)c1ccccc1)[C@@H](C)CN([C@H](C)CO)S2(=O)=O | -3.0 | 1.6 | -1.0 | . | 0.5
CC(=O)Nc1ccc(OCCCN2CCC(C(O)(c3ccccc3)c3ccccc3)CC2)cc1 | 34.1* | 5.2 | 0.1 | . | 2.2
CNC[C@H]1Oc2ccc(NS(=O)(=O)c3ccc(Cl)cc3)cc2C(=O)N([C@H](C)CO)C[C@H]1C | 28.4* | -5.0 | 4.8 | . | -0.3
O=[N+]([O-])c1ccc(C=NN2CCCCCC2)cc1 | ? | 35.0* | 0.4 | -0.7 | -1.5
C[C@@H]1CN([C@H](C)CO)C(=O)Cc2cc(NC(=O)NC3CCCCC3)ccc2O[C@@H]1CN(C)CC1CC1 | -6.7 | 3.1 | -0.8 | . | 1.8
O=[N+]([O-])c1c(Nc2ccccc2O)cc(Cl)c2nonc12 | 5.4 | 14.6 | 2.1 | 8.5 | 0.1
CS(=O)(=O)NCc1ccc(C(=O)NCCOc2ccccc2)cc1 | 30.7* | -80.2 | 2.4 | -2.4 | 2.7
CO[C@@H]1CC[C@H]2CCOc3ccc(C#N)cc3C(=O)N(C)CCCC(=O)N(C)C[C@H]1O2 | 0.9 | -0.1 | 1.7 | . | -2.7
CNC[C@@H]1OCCCC[C@H](C)Oc2ccc(NS(=O)(=O)c3cn(C)cn3)cc2C(=O)N([C@@H](C)CO)C[C@H]1C | 0.0 | -8.9 | 1.1 | . | .
C[C@@H]1CCCCO[C@H](CN(C)CC2CC2)[C@H](C)CN([C@H](C)CO)C(=O)c2cc(NS(=O)(=O)c3ccc(F)cc3)ccc2O1 | 29.1* | 1.2 | 0.0 | . | -1.5
SMILES | DENV2 CPE rescue | MLL AF4-AF9 inh | ERAP1 HTS inh | PDI inh | ERp5 inh
C[C@@H]1CCCCO[C@@H](CN(C)S(=O)(=O)c2ccccc2)[C@H](C)CN([C@@H](C)CO)C(=O)c2cc(NS(=O)(=O)c3ccc(Cl)cc3)ccc2O1 | -0.4 | 3.5 | 0.1 | . | 0.1
C[C@@H]1CN([C@H](C)CO)C(=O)c2cc(C#Cc3ccccc3)cnc2O[C@@H]1CN(C)C(=O)CN(C)C | 13.2 | 8.0 | 1.1 | . | 1.6
CC(C)NC(=O)N1[C@H](CO)[C@H](c2ccc(-c3ccc(F)cc3)cc2)[C@@H]1C#N | 35.2* | -0.1 | 0.0 | . | -0.6
COc1ccc(-c2ccc([C@@H]3[C@@H](CO)N(C(=O)NC4CCCC4)[C@H]3C#N)cc2)cc1 | 22.3* | -16.7 | 5.9 | . | 0.1
COCC#Cc1ccc([C@H]2[C@@H](CO)N3C(=O)CN(C(=O)Nc4ccc(F)cc4)C[C@H]23)cc1 | -2.3 | -4.2 | 0.4 | . | -3.9
COc1ccc(NC(=O)N[C@@H]2CC[C@H](CC(=O)NC3CCCCC3)O[C@H]2CO)cc1 | 1.8 | -0.8 | -5.2 | . | 4.1
O=C(NC[C@@H]1N[C@@H](CO)[C@H]1c1ccc(C2=CCCCC2)cc1)c1ccc(F)cc1 | 51.5* | 13.8 | 2.2 | . | -0.2
Cc1ccc(S(=O)(=O)N(C)C[C@@H]2Oc3ccc(NC(=O)Cn4cnnn4)cc3C(=O)N([C@@H](C)CO)C[C@@H]2C)cc1 | 42.4* | 0.0 | -2.3 | . | 3.4
C[C@H]1CN([C@@H](C)CO)C(=O)Cc2cc(NC(=O)Nc3cccc4ccccc34)ccc2O[C@H]1CN(C)S(C)(=O)=O | -2.9 | 2.1 | 2.6 | . | 4.8
Cc1[nH]c2ccccc2c1C(=O)CSc1nnc(C2CC2)o1 | -5.9 | 26.2* | -4.2 | -4.7 | 2.7
O=C(C[C@H]1C=C[C@H](NS(=O)(=O)c2ccccc2)[C@H](CO)O1)N1CCN(c2ccccc2)CC1 | 2.0 | -2.0 | 0.5 | . | 0.7
COc1ccc2c3c([nH]c2c1)[C@@H](CO)N(C(=O)Nc1ccc(F)cc1)CC31CCN(S(=O)(=O)c2cccs2)CC1 | ? | 1.7 | 3.2 | . | -2.8
O=C(C[C@H]1C=C[C@@H](NS(=O)(=O)c2cccc(F)c2)[C@@H](CO)O1)N1CCCCC1 | 2.1 | -1.4 | 0.8 | . | -3.0
C[C@H]1CN([C@@H](C)CO)C(=O)c2cc(NC(=O)Nc3ccc(F)cc3)ccc2O[C@H]1CN(C)S(=O)(=O)c1cn(C)cn1 | 1.1 | -12.9 | -3.9 | . | -1.0
COc1ccc2c3c(n(C)c2c1)[C@H](CO)N(Cc1ccccn1)CC31CCN(Cc2ccccn2)CC1 | -2.3 | -0.2 | -3.9 | . | -6.7
C[C@@H]1CCCCO[C@H](CN(C)C(=O)Cc2ccccc2)[C@@H](C)CN([C@H](C)CO)C(=O)c2cc(NC(=O)Nc3cccc4ccccc34)ccc2O1 | 14.4 | -4.2 | 3.6 | . | -0.6

Assay outcomes from PubChem BioAssay.
